Measurements: PubChem BioAssay (Tox21)
Records with an inconclusive call do not appear. Where a call stands in place of a potency, no number is given. Calls of active or inactive are those of the source. The call rests on the fitted dose curve; in most records, active means well fitted activation curve with a large enough effect in the repeat runs; inconclusive means weak or mixed curves; inactive means flat fitted curve, though single readings scatter.

Test: A CellTox Green Cytotoxicity Assay to monitor cytotoxicity in HEK293 cells - 8 hour (AID 1224884); further: nearly all actives have a fitted effect of over 35% in size
Settings: CellTox Green fluorescence; series mostly up to 76.8 µM
Text: National Center for Advancing Translational Sciences [NCATS]
NIH Chemical Genomics Center [NCGC]
U.S. Environmental Protection Agency [EPA]
National Institutes of Environmental Health Sciences [NIEHS]
National Toxicology Program [NTP]
Cell-based models are critical for drug discovery. Determining the natural cytotoxic effects resulting from test compounds is an essential research activity. A CellTox Green Cytotoxicity Assay to monitor cytotoxicity in real time of continues cell culture during 40 hours of the compound treatment was used to screen Tox21 10K library compounds in Hek293 cells. CellTox Green Cytotoxicity Assay is a nonlytic, homogeneous, biofluorescent method to measure cytotoxicity in cell culture after experimental manipulation. The assay system uses a proprietary asymmetric cyanine dye that is excluded from viable cells but preferentially stains the dead cell's DNA. […] Viable cells produce no appreciable increases in fluorescence. Therefore, the fluorescence signal produced by the binding interaction with dead cell DNA is proportional to cytotoxicity.
The mixture of Hek293 cell suspension and reagents were dispensed at 600cells/6 ul/well in 1536-well tissue culture treated black solid bottom plates using a Multidrop dispenser. After the assay plates were incubated at a 37 C/5% CO2 incubator for 5 hours, 23 nL of compounds dissolved in DMSO, positive and negative controls was transferred to the assay plate by a pintool work station. The plates were incubated at 37 C for 40 hours. The fluorescence intensity were measured at 0h, 8h, 16h, 24h, 32h and 40h time points using ViewLux plate reader during compound treatment.

Structure (SMILES) | Potency
CC(=O)Oc1ccc([N+](=O)[O-])cc1CCl | inactive
Oc1cccc(O)c1O | inactive
C=C(C)[C@@H]1CCC2=CCC[C@@H](C)[C@]2(C)C1 | inactive
CS(=O)(=O)c1ccc(-c2cn3ccccc3n2)cc1 | inactive
CCC1NC(=O)c2cc(S(N)(=O)=O)c(Cl)cc2N1 (stereo not given) | inactive
Cc1ccco1 | inactive
O=C(O)c1ccc(OCCCOc2ccc(C(=O)O)cc2)cc1 | inactive
COC(=O)c1nc(Cl)c(Cl)nc1N | inactive
CCCCC(CC)CN (stereo not given) | inactive
CCOC(=O)C1=C(C)NC(C)=C(C(=O)OC)C1c1cccc(Cl)c1Cl (stereo not given) | inactive
CCCCCCNC(=O)n1cc(F)c(=O)[nH]c1=O | inactive
O=C(OCC(O)CO)c1ccccc1Nc1ccnc2cc(Cl)ccc12 (stereo not given) | inactive
CCOC(C)=O | inactive
CC(=O)N/N=C/c1ccc([N+](=O)[O-])o1 | inactive
Cc1cc(O)ccc1O | inactive
C=C1CCC2CC1C2(C)C (stereo not given) | inactive
O=C1C(=O)c2ccccc2C(O)=C1C1CCC(c2ccc(Cl)cc2)CC1 (stereo not given) | inactive
CCCCOc1ccc(OCCCN2CCOCC2)cc1 | inactive
CCCC(C(=O)OCCN(CC)CC)(c1ccccc1)c1ccccc1 | inactive
Cc1ccc(CO)cc1 | inactive

Structure (SMILES) | Potency
CC1=C(Br)C(=O)C(Br)=C/C1=C(/c1ccccc1S(=O)(=O)O)c1cc(Br)c(O)c(Br)c1C | inactive
CC(CC1c2ccccc2CCc2ccccc21)CN(C)C (stereo not given) | inactive
CC(=O)c1cc2ccccc2s1 | inactive
C=C(C)CCCC(C)CCO (stereo not given) | inactive
Oc1c(I)cc(I)c2cccnc12 | inactive
CCCCCC#CC(=O)OC | inactive
CN1CC(=O)N2[C@H](c3ccc4c(c3)OCO4)c3[nH]c4ccccc4c3C[C@@H]2C1=O | inactive
CCOC(=O)c1ccc(I)cc1 | inactive
COC(=O)C1=C(C)NC(C)=C(C(=O)O[C@@H]2CCCN(Cc3ccccc3)C2)[C@@H]1c1cccc([N+](=O)[O-])c1 | inactive
Cc1ccc(OC(=O)c2ccccc2O)cc1 | inactive
O=C(Cn1ccnc1[N+](=O)[O-])NCCO | inactive
CC1(C)S[C@@H]2[C@H](NC(=O)C(c3ccccc3)S(=O)(=O)O)C(=O)N2[C@H]1C(=O)O (stereo not given in full) | inactive
CCc1ccccc1 | inactive
Cc1cc2c(OCC(CNC(C)(C)C)OC(=O)c3ccccc3)cccc2[nH]1 (stereo not given) | inactive
Cc1cc(C)c(N)cc1C | inactive
CC1(C)[C@H](C(=O)O)N2C(=O)C[C@H]2S1(=O)=O | inactive
N#CCc1ccc(Cl)cc1Cl | inactive
CC(C)(O)c1ccc(CNC(=O)c2cccnc2Oc2ccc3nonc3c2)cc1 | inactive
CCC(=O)C1CC(C(C)C)CC=C1C (stereo not given) | inactive
CCC(C)(C)OC | inactive
